SMILES strings stand for the structures.

Data on 4 molecules can be found in publication PMC5540273 (PLoS ONE, 2017).

Some test systems named below: RIPK2; RIPK4; RIPK5; ROCK1; ROCK2; ROS1.
What all share (details): concentration: 1 μM, replicates: in singlicate; n = 1
In test [1] the test system is RPS6KA4(Kin.Dom.1-N-terminal).
Test [2] has as its system RPS6KA4(Kin.Dom.2-C-terminal).
Test [3] deals with RPS6KA5(Kin.Dom.1-N-terminal).
In test [4] the test system is RPS6KA5(Kin.Dom.2-C-terminal).
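Further: KINOMEscan kinase panel screen.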

Consider `CN1C(=O)C(Nc2cc(Cl)c(O)c(Cl)c2)=C(c2ccc(Cl)cc2)C1=O` [SB-404321], for which the “%Inh” value in the test with RIPK2 stood at 0%; in the test with RIPK4 it was 32%; in the test with RIPK5 it was 0%; with ROCK1 it was 6%; in the test with ROCK2 it was 0%; in the test on ROS1, 0%. The “%Inh” value in test [1], in test [2], in test [3] and in [4] was 0% in each case.

As for `CCCNC(=O)Nc1ccc(Oc2ncnc3ccn(C)c23)cc1`, the “%Inh” value is reported as 0% in the test with RIPK2; 13% in the test on RIPK4; 34% in the test with RIPK5; 0% in the test with ROCK1; 6% with ROCK2; 0% in the test with ROS1. The “%Inh” value in test [1] is reported as 0%; in test [2], 0%; in test [3] it was 23%; in test [4], 6%.

Take `COc1cccc(C2=C(Nc3cccc(C(=O)O)c3)C(=O)NC2=O)c1` [SB-390770]: the “%Inh” value came to 7% with RIPK2; 0% in the test with RIPK4; 0% in the test on RIPK5; 25% with ROCK1; 7% with ROCK2; 32% with ROS1. Also, the “%Inh” value in test [1] came to 0%; in test [2], 0%; in [3] it was 32%; in [4] it was 0%.

Regarding `Nc1ncnc2c1ncn2-c1ccc(Cl)cc1` [AH2635], the “%Inh” value is 2% with RIPK2; 2% in the test on RIPK4; 0% in the test with RIPK5; 30% with ROCK1; 0% in the test on ROCK2; 23% in the test with ROS1. For the same molecule, the “%Inh” value turned out to be 20% in test [1], 0% in [2], 0% in test [3] and 8% in test [4].
